Screening results as filed in PubChem.
In the library only some 3.9% were active in any assay of this set; here they are far more common.
Rtt109 HAT inh – blocks Candida albicans Rtt109/Vps75 acetyltransferase activity; Q5AAJ8; purified Rtt109/Vps75, ThioGlo CoA-SH fluorescence, 4 h; inhibition, % at 34.9 µM; 330,000 tested, 0.16% active; AID 540336;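 active = inhibition of at least 50% in every replicate; inconclusive = best replicate reaches 50% inhibition but some replicates fall short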
Target sequence (Q5AAJ8 whole entry, looked up): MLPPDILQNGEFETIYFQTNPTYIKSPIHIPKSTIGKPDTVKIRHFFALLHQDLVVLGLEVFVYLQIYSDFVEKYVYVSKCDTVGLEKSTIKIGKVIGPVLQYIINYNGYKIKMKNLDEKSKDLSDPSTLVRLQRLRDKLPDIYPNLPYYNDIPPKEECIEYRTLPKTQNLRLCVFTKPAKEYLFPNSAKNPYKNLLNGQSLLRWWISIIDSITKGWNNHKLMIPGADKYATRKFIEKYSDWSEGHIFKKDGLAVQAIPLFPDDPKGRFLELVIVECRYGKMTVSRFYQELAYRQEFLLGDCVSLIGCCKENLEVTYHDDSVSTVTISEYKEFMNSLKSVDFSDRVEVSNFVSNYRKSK
SKKanGAS inh – SKKanGAS growth inhibition; 300,000 tested, 1.3% active; S. pyogenes SKKanGAS, kanamycin growth, BacTiter-Glo, 6 h; inhibition, % at 7.5 µM;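 active = mean replicate score, as percent of positive control median, at least 50; inconclusive = mean below 50 but one replicate at or above 50; inactive = mean and every replicate below 50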;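 note: strain carries kanamycin resistance gene driven by streptokinase promoter and grows in 40 µg/ml kanamycin; loss of luminescence reflects streptokinase promoter inhibition or plain growth inhibition; 0% = median of DMSO wells and 100% = positive control at its reference dose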
TPT1 inh – C. albicans TPT1 enzyme inhibition; recombinant caTPT1, FP RNA substrate dephosphorylation; inhibition, % at 5 µM; 300,000 tested, 0.81% active;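 active = inhibition above the mean of all tested compounds plus 3 SD, set per screening campaign, cut at about 24% in these data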;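 note: plate controls were DMSO alone for no effect and ferristatin control at 100 nM for full effect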
WT yeast gro inh – growth inhibition of WT yeast, mitochondrial fusion screen | mitochondrial fusion phenotypic screen, WT strain | inhibition, % at 10 µM | 190,000 tested, 2.1% active; in the data active = inhibition above about 58%; tested in S. cerevisiae
PHOSPHO1 inh – PHOSPHO1 (human) inhibition. Q8TCT1. inhibition, % at 13.3 µM. AID 1565. 290,000 tested, 1.1% active. recombinant PHOSPHO1, absorbance phosphatase assay; in the data active = inhibition above about 60%
Target sequence (Q8TCT1 whole entry, looked up): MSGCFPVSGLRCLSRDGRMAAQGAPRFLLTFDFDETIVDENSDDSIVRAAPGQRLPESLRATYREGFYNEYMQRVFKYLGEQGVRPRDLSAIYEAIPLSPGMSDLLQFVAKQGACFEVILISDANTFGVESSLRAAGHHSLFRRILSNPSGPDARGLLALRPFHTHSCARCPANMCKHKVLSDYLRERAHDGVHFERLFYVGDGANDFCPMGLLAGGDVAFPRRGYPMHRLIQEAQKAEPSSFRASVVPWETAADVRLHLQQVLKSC
Platelet DG rel – platelet dense granule release activity | inhibition, %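 (compounds screened at 7.5 µM in platelet-rich plasma)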 | human platelet-rich plasma, SFLLRN dense granule ATP release, luminescence | 300,000 tested, 0.22% active;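 active = mean replicate score, as percent of positive control, at or above 50; inconclusive = mean below 50 but at least one replicate at or above 50; inactive = mean and every replicate below 50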
* hit, by the source's call.

Results for CCOC(=O)N1CCN(C(=O)c2ccc3c(c2)NC(=O)/C(=C\c2cccc(C)c2)S3)CC1 ?
Rtt109 HAT inh: -48; SKKanGAS inh: 92*; TPT1 inh: -2; PHOSPHO1 inh: 0; Platelet DG rel: -16

What do the screens show for `O=[N+]([O-])c1ccc(/C=C/c2ccc3ccccc3n2)cc1`?
Rtt109 HAT inh: -3; SKKanGAS inh: -15; TPT1 inh: 1; WT yeast gro inh: 11; PHOSPHO1 inh: 23; Platelet DG rel: 41

How did COc1ccc(NC(=S)N2CCC(c3ccc(C)cc3)C2)cc1 (centres undefined) do in these assays?
Rtt109 HAT inh: 0; SKKanGAS inh: -1; TPT1 inh: 1; PHOSPHO1 inh: 15; Platelet DG rel: 6

What do the screens show for `Cc1ccc(/C=C2\SC(N3CCCC3)=NC2=O)cc1`?
SKKanGAS inh: -6; TPT1 inh: -1; WT yeast gro inh: -2; PHOSPHO1 inh: 55; Platelet DG rel: 2

How did CC(CNC(=O)c1ccccc1Cl)NC(=O)c1ccccc1Cl (centres undefined) do in these assays?
SKKanGAS inh: -9; TPT1 inh: -2; Platelet DG rel: -12

Results for Cn1c(=O)n(C)c2cc([N+](=O)[O-])c(N3CCN(S(=O)(=O)c4ccc(C(C)(C)C)cc4)CC3)cc21 ?
Rtt109 HAT inh: -3; SKKanGAS inh: -11; TPT1 inh: -1; WT yeast gro inh: 74*; PHOSPHO1 inh: 15; Platelet DG rel: 3

How did CCC(=S)/C=C1\Sc2ccccc2N1CCCS(=O)(=O)O do in these assays?
Rtt109 HAT inh: 15; SKKanGAS inh: -3; TPT1 inh: 2; WT yeast gro inh: 12; PHOSPHO1 inh: 64*; Platelet DG rel: 3

Results for COc1cc(OC)c(C2CC(=O)N3CN(c4ccccc4)CSC3=C2C#N)cc1OC (centres undefined) ?
Rtt109 HAT inh: 5; SKKanGAS inh: 5; TPT1 inh: -3; WT yeast gro inh: -8; PHOSPHO1 inh: 103*; Platelet DG rel: 0

What do the screens show for `Cc1cccc(COCC(CC(C)C)N2CCN(C(=O)c3ccc(C(C)(C)C)cc3)CCC2=O)c1` (centres undefined)?
Rtt109 HAT inh: -10; SKKanGAS inh: 11; TPT1 inh: 3; WT yeast gro inh: 84*; PHOSPHO1 inh: -11; Platelet DG rel: 7

How did COC(=O)c1ccc(CNC(=O)C2CCC(=O)N(CCc3ccccc3)C2)cc1 (centres undefined) do in these assays?
Rtt109 HAT inh: -11; SKKanGAS inh: -2; PHOSPHO1 inh: 31; Platelet DG rel: -2

What do the screens show for `CN(c1ccccc1)S(=O)(=O)c1cc(C(=O)Nc2ccccc2N2CCOCC2)ccc1Cl`?
Rtt109 HAT inh: -3

What do the screens show for `CCCCOc1ccc(C2=NNC(=O)CC2)cc1`?
SKKanGAS inh: -8; TPT1 inh: 1; WT yeast gro inh: -1; PHOSPHO1 inh: -24; Platelet DG rel: 16

Results for Cc1cc2c(c(C)c1CCO)C(=O)[C@H](C)C2 ?
Rtt109 HAT inh: 12

Results for O=[N+]([O-])c1cc(Cl)c2cccnc2c1O ?
Rtt109 HAT inh: -5; SKKanGAS inh: 83*; TPT1 inh: -3; WT yeast gro inh: 48; PHOSPHO1 inh: 42; Platelet DG rel: 2

What do the screens show for `COc1cc2nc(SCc3ccc(F)cc3)n(Cc3cccs3)c(=N)c2cc1OC`?
Rtt109 HAT inh: -2; SKKanGAS inh: 14; TPT1 inh: -1; WT yeast gro inh: 1; PHOSPHO1 inh: -56; Platelet DG rel: 2

What do the screens show for `COc1ccc(S(=O)(=O)NN=C2CCCCC2)cc1`?
Rtt109 HAT inh: -9; TPT1 inh: -2; WT yeast gro inh: -14; PHOSPHO1 inh: 74*; Platelet DG rel: -25

What do the screens show for `CCSc1nnc(NC(=O)COc2ccc3ccccc3c2)s1`?
Rtt109 HAT inh: 10; SKKanGAS inh: 7; TPT1 inh: -7; WT yeast gro inh: 84*; PHOSPHO1 inh: 38; Platelet DG rel: 4

What do the screens show for `Cn1cc(C(=O)c2ccc(Cl)cc2Cl)cc1C(=O)N/N=C(\N)COc1ccc(Cl)cc1Cl`?
Rtt109 HAT inh: 9; SKKanGAS inh: 71*; TPT1 inh: -1; WT yeast gro inh: -5; PHOSPHO1 inh: 7; Platelet DG rel: 0

Results for Cc1n[nH]c(C)c1S(=O)(=O)N1CCc2ccccc2C1 ?
Rtt109 HAT inh: -10; SKKanGAS inh: -1; TPT1 inh: -3; PHOSPHO1 inh: 17; Platelet DG rel: -16

What do the screens show for `CC(NC(=O)c1ccccc1F)c1nnc(SCC(=O)NC2=NCCS2)n1C` (centres undefined)?
Rtt109 HAT inh: 1; SKKanGAS inh: -1; TPT1 inh: -4; PHOSPHO1 inh: 23; Platelet DG rel: 8

What do the screens show for `COc1ccc(C(=O)c2ccc(OC)c3cccc(O)c23)cc1OC`?
Rtt109 HAT inh: 14; SKKanGAS inh: 4; TPT1 inh: -3; WT yeast gro inh: -8; PHOSPHO1 inh: 83*; Platelet DG rel: 1

What do the screens show for `CCOc1ccccc1-n1nnnc1SCC(=O)Nc1cc(C)on1`?
Rtt109 HAT inh: -5; SKKanGAS inh: -9; TPT1 inh: 2; WT yeast gro inh: 8; PHOSPHO1 inh: 62*; Platelet DG rel: -11

Results for Cc1ccc(/C=N/n2cnc3sc(-c4ccccc4)cc3c2=O)o1 ?
Rtt109 HAT inh: -9; SKKanGAS inh: 6; TPT1 inh: -82; WT yeast gro inh: 86*; PHOSPHO1 inh: 14; Platelet DG rel: 3

What do the screens show for `Cc1ccccc1OCC(=O)Nc1ccc(S(=O)(=O)Nc2ccccn2)cc1`?
Rtt109 HAT inh: -5; SKKanGAS inh: 1; TPT1 inh: 7; WT yeast gro inh: -6; PHOSPHO1 inh: 0; Platelet DG rel: 9

What do the screens show for `Cc1sc2ncnc(N3CCC(C(=O)Nc4ccc(Cl)cc4Cl)CC3)c2c1C`?
SKKanGAS inh: 50*; TPT1 inh: -1; Platelet DG rel: -1

Results for CSC1=NC2(CCCCC2)C2=C(CCCC2)N1 ?
Rtt109 HAT inh: 1; SKKanGAS inh: 1; TPT1 inh: 1; WT yeast gro inh: -15; PHOSPHO1 inh: 101*; Platelet DG rel: -5

Results for O=C(NNC(=S)NC(=O)c1ccco1)c1ccc(F)cc1 ?
Rtt109 HAT inh: -7; SKKanGAS inh: 83*; TPT1 inh: -3; PHOSPHO1 inh: -29; Platelet DG rel: -1

What do the screens show for `CC1CN(C(c2ccco2)c2sc3ncnn3c2O)CC(C)O1` (centres undefined)?
Rtt109 HAT inh: 0; SKKanGAS inh: 4; TPT1 inh: -1; WT yeast gro inh: -5; PHOSPHO1 inh: 100*; Platelet DG rel: -9

How did COc1ccc(/C=N/NC(=O)c2nn(-c3ccccc3)c(=O)c3c(N)scc23)cc1 do in these assays?
Rtt109 HAT inh: -16; SKKanGAS inh: 12; TPT1 inh: -2; WT yeast gro inh: 3; PHOSPHO1 inh: 3; Platelet DG rel: 3

How did C[C@H]1COc2c(C3(N)CC3)c(F)cc3c(=O)c(C(=O)O)cn1c23 do in these assays?
SKKanGAS inh: 66*; TPT1 inh: -5; WT yeast gro inh: 1; PHOSPHO1 inh: 16; Platelet DG rel: 4
